According to PubChem BioAssay:
The source made the active and inactive calls. Unless noted, how the calls were made is not given here.

What was measured:
[1] = anti-His antibody binders, primary screen, artefact control for SMM control protein annotation, biochemical, small-molecule microarray, 635 nm fluorescence (AID 1128); conditions: anti-His Alexa647 antibody binding, higher = more signal;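 further: score merges feature fluorescence with signal-to-noise for each printed compound spot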
[2] = test system: Human papillomavirus type 1a E7 protein (residues 1-88); test: HPV1a E7 small-molecule binders, primary screen, biochemical, small-molecule microarray, residues 1-88, 635 nm (AID 1129); conditions: small-molecule microarray binding, fluorescence 635 nm; higher = more signal
[3] = target: Focal adhesion kinase 1 (Homo sapiens) (UniProt Q05397); test: small-molecule microarray binders of FAK, primary screen, biochemical, 635/667 nm fluorescence, BSA, DTT (AID 1130); conditions: PTK2 binding, 635 nm fluorescence, higher = more signal;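 further: composite of spot emission at 667 nm and signal to noise over triplicate slides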
[4] = test system: Fibrinogen (Alexa647-labelled); test: fibrinogen binders on compound microarrays, profiling panel, artefact control for SMM control-protein annotation, biochemical, small-molecule microarray, 635/667 nm fluorescence (AID 1131); conditions: fibrinogen-A647 binding fluorescence, higher = more signal;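 further: z-score merges 667 nm fluorescence with per-spot signal-to-noise over triplicate slides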
[5] = target: Follistatin (Homo sapiens) (UniProt P19883); test: follistatin binders on small-molecule microarrays, primary screen, biochemical, small-molecule microarray, 635/667 nm fluorescence (AID 1132); conditions: FST binding, 635 nm fluorescence, higher = more signal
[6] = target: Fibroblast growth factor 2 (Homo sapiens) (UniProt P09038); test: FGF2 binders on small-molecule microarrays, primary screen, biochemical, small-molecule microarray, 635/667 nm fluorescence (AID 1133); conditions: small-molecule microarray binding, FGF2, fluorescence 635/667; higher = more signal
[7] = mitochondrial membrane potential change in A549 cells, profiling panel, cell-based, JC-1 fluorescence, basal, 24 h, 100 nL (AID 1138); conditions: higher = more signal;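 further: A549 lung adenocarcinoma cells under basal conditions with no added stimulus; test concentration not given here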
Lefty1 = Lefty1 binders on small-molecule microarrays, primary screen, biochemical, small-molecule microarray, 635/667 nm fluorescence (AID 1139); conditions: small-molecule microarray binding, fluorescence 635/667; higher = more signal
[8] = test system: wheat germ agglutinin (Triticum aestivum), Alexa647-labelled; test: wheat germ agglutinin binders on compound microarrays, profiling panel, artefact control for SMM control-protein annotation, biochemical, small-molecule microarray, 635/667 nm fluorescence (AID 1140); conditions: WGA-A647 binding, 635 nm fluorescence, higher = more signal;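 further: score merges 667 nm feature emission with signal to noise over triplicate slides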
[9] = target: Luciferin 4-monooxygenase (Photinus pyralis) (UniProt P08659); test: firefly luciferase enzyme inhibitors, primary screen, biochemical, luminescence, purified enzyme, 2006 set (AID 1141); conditions: SteadyGlo luminescence, 30 min, higher = more signal, called active from +8 up or from −8 down;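 further: cell-free assay with purified firefly luciferase at 100 ng per well in PBS; test concentration not given here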
[10] = test system: Wnt5a (protein binding on small-molecule microarray); test: Wnt5a binders on small-molecule microarray, primary screen, biophysical, 635/667 nm fluorescence (AID 1142); conditions: 635 nm fluorescence, higher = more signal;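 further: fluorescence read at 667 nm with signal to noise per printed feature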
[11] = cell viability in Huh7 cells, primary screen, cytotoxicity control for HCV replication inhibitor project, CellTiter-Glo luminescence, basal, 48 h (AID 1143); conditions: Huh7 HCV replicon, higher = more signal, called active from +8 up or from −8 down;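 further: Huh7 hepatoma cells carrying a hepatitis C replication reporter with no stimulus; test concentration not given here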
[12] = P. aeruginosa biofilm formation inhibitors, primary screen, PAO1 strain, BacTiter-Glo luminescence, LB-PBS (AID 1144); conditions: 12 h, higher = more signal
[13] = CREB reporter modulators without forskolin, primary screen, cell-based, PC12, CRE-LacZ reporter, unstimulated (AID 1145); conditions: no forskolin, luminescence, 4.5 h, higher = more signal, called active from +8 up or from −8 down
[14] = CREB reporter modulators under forskolin, primary screen, cell-based, PC12, CRE-LacZ reporter, forskolin-stimulated (AID 1146); conditions: luminescence, 4.5 h, higher = more signal, called active from +8 up or from −8 down;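 further: PC12 cells with 6xCRE LacZ reporter stimulated by forskolin 10 µM; beta-galactosidase reporter signal reflecting CREB driven transcription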
[15] = target: Streptavidin (Streptomyces avidinii) (UniProt P22629); test: streptavidin binders on small-molecule microarray, primary screen, artefact control for SMM compound annotation, biophysical, 635/667 nm fluorescence (AID 1147); conditions: streptavidin binding, higher = more signal;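 further: signal reflects streptavidin binding to arrayed compounds as a control protein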
[16] = small-molecule binders of probe aInhba, primary screen, biochemical, small-molecule microarray, 635/667 nm fluorescence (AID 1148); conditions: higher = more signal;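 further: score merges 667nm spot fluorescence with signal-to-noise for antibody binding to printed compounds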
Torsin-1A (Homo sapiens) [17] = target: Torsin-1A (Homo sapiens) (UniProt O14656); test: torsin A binders from cell lysate, primary screen, small-molecule microarray, wild-type, 635/667 nm (AID 1149); conditions: COS7 hTOR1A-WT lysate, 635 nm fluorescence, higher = more signal
Torsin-1A (Homo sapiens) [18] = target: Torsin-1A (Homo sapiens) (UniProt O14656); test: small-molecule binders of mutant TOR1A in lysate, primary screen, cell lysate, small-molecule microarray, COS7 lysate, 635/667 nm fluorescence (AID 1150); conditions: COS7 hTOR1A mutant lysate, 635 nm fluorescence, higher = more signal;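 further: score pools 667 nm emission and signal to noise measuring lysate protein binding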
[19] = test system: Sonic hedgehog protein (Shh); test: small-molecule binders of Shh protein, primary screen, biochemical, small-molecule microarray, 635/667 nm fluorescence (AID 1151); conditions: small-molecule microarray binding, 635 nm fluorescence; higher = more signal;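 further: Shh protein binding to compounds spotted on small-molecule microarray slides; score combines spot fluorescence intensity with signal-to-noise across triplicate slides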

Chain of Follistatin (Homo sapiens) (P19883 whole entry, looked up): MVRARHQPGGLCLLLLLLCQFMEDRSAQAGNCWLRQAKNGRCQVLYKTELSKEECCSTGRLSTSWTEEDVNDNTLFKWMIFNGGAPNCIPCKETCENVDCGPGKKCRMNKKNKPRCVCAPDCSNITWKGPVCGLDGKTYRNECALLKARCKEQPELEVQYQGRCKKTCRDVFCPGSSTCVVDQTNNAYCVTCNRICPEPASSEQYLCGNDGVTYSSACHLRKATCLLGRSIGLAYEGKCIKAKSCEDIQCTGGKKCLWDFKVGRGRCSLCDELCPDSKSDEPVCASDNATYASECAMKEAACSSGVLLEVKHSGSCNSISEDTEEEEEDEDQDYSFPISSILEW
Chain of Fibroblast growth factor 2 (Homo sapiens) (P09038 whole entry, looked up): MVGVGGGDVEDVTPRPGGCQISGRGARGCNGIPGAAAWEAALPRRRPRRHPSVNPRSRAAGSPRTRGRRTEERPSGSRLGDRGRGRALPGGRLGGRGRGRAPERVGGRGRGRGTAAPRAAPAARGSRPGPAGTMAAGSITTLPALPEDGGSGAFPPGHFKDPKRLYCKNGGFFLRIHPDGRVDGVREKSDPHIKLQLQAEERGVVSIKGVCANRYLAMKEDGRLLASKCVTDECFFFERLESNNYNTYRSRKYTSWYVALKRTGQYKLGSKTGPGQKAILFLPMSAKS
Chain of Torsin-1A (Homo sapiens) (O14656 whole entry, looked up): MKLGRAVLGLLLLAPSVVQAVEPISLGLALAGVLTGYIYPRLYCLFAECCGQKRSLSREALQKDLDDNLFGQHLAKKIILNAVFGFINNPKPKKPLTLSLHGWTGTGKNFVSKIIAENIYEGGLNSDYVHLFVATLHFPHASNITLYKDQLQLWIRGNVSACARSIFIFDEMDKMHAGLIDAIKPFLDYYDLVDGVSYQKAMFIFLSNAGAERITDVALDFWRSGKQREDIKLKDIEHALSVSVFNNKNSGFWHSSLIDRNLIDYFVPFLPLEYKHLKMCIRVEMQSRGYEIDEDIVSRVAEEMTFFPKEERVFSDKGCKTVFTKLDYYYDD
Chain of Streptavidin (Streptomyces avidinii) (P22629 whole entry, looked up): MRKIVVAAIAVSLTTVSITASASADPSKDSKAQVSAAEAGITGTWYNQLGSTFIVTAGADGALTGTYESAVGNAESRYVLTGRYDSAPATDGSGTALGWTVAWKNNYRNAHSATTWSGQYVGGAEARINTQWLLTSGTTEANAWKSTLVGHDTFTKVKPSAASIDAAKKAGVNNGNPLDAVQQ
Chain of Focal adhesion kinase 1 (Homo sapiens) (Q05397 whole entry, looked up): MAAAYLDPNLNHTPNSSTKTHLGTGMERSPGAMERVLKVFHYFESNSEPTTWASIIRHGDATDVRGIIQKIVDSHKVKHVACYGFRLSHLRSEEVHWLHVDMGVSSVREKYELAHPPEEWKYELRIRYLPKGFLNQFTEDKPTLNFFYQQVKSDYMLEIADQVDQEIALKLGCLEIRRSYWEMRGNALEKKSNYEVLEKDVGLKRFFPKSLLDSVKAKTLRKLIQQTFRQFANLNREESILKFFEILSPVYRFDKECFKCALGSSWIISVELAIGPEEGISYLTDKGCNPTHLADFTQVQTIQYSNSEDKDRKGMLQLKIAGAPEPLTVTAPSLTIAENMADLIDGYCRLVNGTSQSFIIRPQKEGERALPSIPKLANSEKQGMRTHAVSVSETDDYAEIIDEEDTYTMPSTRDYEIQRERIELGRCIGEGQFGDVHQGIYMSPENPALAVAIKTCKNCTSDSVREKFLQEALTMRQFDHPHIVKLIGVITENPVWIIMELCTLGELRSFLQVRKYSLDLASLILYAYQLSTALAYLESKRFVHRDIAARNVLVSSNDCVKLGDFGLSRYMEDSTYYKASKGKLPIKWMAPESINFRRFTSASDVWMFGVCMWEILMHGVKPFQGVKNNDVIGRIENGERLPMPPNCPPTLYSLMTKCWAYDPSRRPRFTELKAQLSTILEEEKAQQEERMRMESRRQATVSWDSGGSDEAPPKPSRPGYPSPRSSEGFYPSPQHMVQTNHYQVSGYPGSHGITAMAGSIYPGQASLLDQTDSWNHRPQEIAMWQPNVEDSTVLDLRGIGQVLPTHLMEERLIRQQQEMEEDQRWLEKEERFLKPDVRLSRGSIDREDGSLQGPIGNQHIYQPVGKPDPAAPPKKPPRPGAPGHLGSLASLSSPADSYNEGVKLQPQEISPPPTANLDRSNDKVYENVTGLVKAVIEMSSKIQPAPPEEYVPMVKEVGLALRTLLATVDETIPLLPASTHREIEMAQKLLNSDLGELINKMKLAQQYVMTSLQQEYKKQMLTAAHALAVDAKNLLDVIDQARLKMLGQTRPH
Chain of Luciferin 4-monooxygenase (Photinus pyralis) (P08659 whole entry, looked up): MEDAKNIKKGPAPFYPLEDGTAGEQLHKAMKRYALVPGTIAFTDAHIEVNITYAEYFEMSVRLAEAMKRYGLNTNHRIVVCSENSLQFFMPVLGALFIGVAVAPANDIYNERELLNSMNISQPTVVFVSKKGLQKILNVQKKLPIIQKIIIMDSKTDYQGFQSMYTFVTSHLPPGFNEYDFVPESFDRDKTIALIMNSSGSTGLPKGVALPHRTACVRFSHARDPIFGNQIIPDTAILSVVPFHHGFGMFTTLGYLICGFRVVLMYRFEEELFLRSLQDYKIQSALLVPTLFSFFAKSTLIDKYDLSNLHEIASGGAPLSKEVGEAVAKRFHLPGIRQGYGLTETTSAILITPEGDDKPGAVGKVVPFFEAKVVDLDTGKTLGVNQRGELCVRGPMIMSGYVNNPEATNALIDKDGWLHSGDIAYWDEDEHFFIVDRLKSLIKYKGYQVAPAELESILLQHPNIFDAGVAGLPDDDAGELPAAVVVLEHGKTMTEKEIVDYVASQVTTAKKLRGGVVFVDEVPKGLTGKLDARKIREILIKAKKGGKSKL

SMILES | composite z-score [1] | composite z-score [2] | composite z-score [3] | composite z-score [4] | composite z-score [5] | composite z-score [6] | z-score [7] | composite z-score (Lefty1) | composite z-score [8] | z-score [9] | composite z-score [10] | z-score [11] | z-score [12] | z-score [13] | z-score [14] | composite z-score [15] | composite z-score [16] | composite z-score (Torsin-1A (Homo sapiens) [17]) | composite z-score (Torsin-1A (Homo sapiens) [18]) | composite z-score [19]
COCC(=C=CC[C@@H](O)c1ccccc1OCCO)C[C@@H](O)COCc1ccccc1 | 0.477 | 1.01 | -0.134 | 0.357 | 0.403 | 0.456 | 1.8 | 0.317 | 1.05 | -2.4 (inactive) | 0.561 | -1.43 (inactive) | -0.137 (inactive) | 8.9 (active) | -1.46 (inactive) | -0.236 | 0.799 | 1.26 | 0.717 | 0.709
COC(=O)[C@@]1(Cc2ccc(OC)cc2)[C@H]2c3cc(C(=O)N(C)C)n(Cc4cc(C)n(C)n4)c3C[C@H]2CN1C(=O)c1ccccc1 | 1.08 | 1.29 | 0.405 | -0.842 | -0.396 | -0.233 | -1.14 | -0.0189 | 0.262 | 1.01 (inactive) | 0.982 | -0.753 (inactive) | 0.329 (inactive) | 0.19 (inactive) | 2.65 (inactive) | 0.462 | 0.229 | 0.638 | 0.67 | -0.797
COCCCNC(=O)[C@@]1(Cc2ccccc2I)c2ccccc2C(=O)N(Cc2ccccc2Cl)[C@H]1c1ccc(CO)cc1 | 1.25 | 0.494 | 0.692 | 0.912 | 0.583 | -0.125 | 0.723 | 0.246 | 0.897 | 1.29 (inactive) | -0.193 | -4.15 (inactive) | -1.72 (inactive) | -0.529 (inactive) | -0.656 (inactive) | 1.46 | -0.0538 | -0.0444 | -0.078 | 0.191
C=CCC(OC(C)=O)[C@@H]1[C@@H](N(Cc2ccc(-c3ccccc3)cc2)C(=O)Cc2ccc(OC)cc2)c2cc(OCCCO)ccc2N1C(=O)c1ccc(-c2ccccc2)cc1 (stereo not given in full) | -0.163 | 0.152 | 0.855 | 0.137 | 0.409 | -0.0805 | 2.32 | 0.182 | 0.495 | -0.663 (inactive) | 0.0546 | -1.56 (inactive) | 0.148 (inactive) | 1.34 (inactive) | -0.522 (inactive) | -0.0206 | -0.0018 | 0.0765 | 0.0644 | 1.16
Cc1ccc(S[C@]2(C(=O)NCc3ccccc3)CC(=O)N(C3Cc4ccccc4C3)[C@@H]2c2ccc(CO)cc2I)cc1 | -1.12 | -0.621 | -0.17 | -0.151 | -0.328 | -0.244 | 1.24 | -0.582 | 0.146 | -1.26 (inactive) | -0.265 | -2.56 (inactive) | -0.394 (inactive) | -0.179 (inactive) | -0.17 (inactive) | -0.299 | -0.157 | -0.265 | -1.03 | -0.0358
CCOC(=O)C[C@H]1[C@H](OC(=O)c2ccc(C(=O)c3ccccc3)cc2)[C@@H](NC(=O)C2CCCCC2)c2cc(OCCCO)ccc2N1C(=O)Cc1ccc(OC)cc1 | 0.027 | 0.785 | 0.494 | 0.441 | 0.432 | 0.0799 | 1.36 | 0.942 | 0.221 | 0.13 (inactive) | 0.354 | -0.281 (inactive) | 0.193 (inactive) | 1.24 (inactive) | -0.0721 (inactive) | 0.519 | 0.0497 | 0.192 | 1.24 | 0.761
CCCC=C(CCC)[C@@H](NS(=O)(=O)c1cccc2cccnc12)c1ccc(C(=O)OC)cc1 | 1.4 | 0.36 | 0.542 | 0.395 | 1.31 | 0.33 | 0.0272 | 0.162 | -0.0663 | 2.48 (inactive) | 3.01 | -0.0811 (inactive) | -0.124 (inactive) | -1.13 (inactive) | 0.0608 (inactive) | 0.358 | 2.04 | 0.361 | 0.0731 | -0.187
O=C1O[C@H](c2ccccc2)[C@H](c2ccccc2)N2[C@H]1[C@@H](C(=O)N1CCN(c3ncccn3)CC1)[C@]1(C(=O)Nc3ccc(C#CCCO)cc31)[C@H]2c1ccccc1OCCO | 1.55 | 1.2 | 0.358 | 0.869 | 0.618 | 1.29 | 0.91 | 0.151 | 1.02 | -0.682 (inactive) | 0.163 | -1.55 (inactive) | 0.525 (inactive) | 0.765 (inactive) | -0.484 (inactive) | 0.376 | 0.0714 | 0.506 | 0.686 | 0.371
COC(=O)[C@@]1(Cc2ccc(F)cc2)[C@H]2c3cc(C(=O)N4CCCC4)n(Cc4ccccc4)c3C[C@H]2CN1C(=O)c1ccccc1 | 1.66 | 0.923 | 1.08 | 0.805 | 0.724 | -0.481 | -1.23 | -0.0042 | 0.768 | 2.22 (inactive) | 0.379 | -3.69 (inactive) | 0.195 (inactive) | -0.368 (inactive) | 0.339 (inactive) | 1.38 | -0.0413 | 0.0257 | 0.72 | -0.447
COc1cc(C(O)C2C=CC3C(=O)NC(=O)C3N2Nc2ccc(Cl)cc2Cl)cc(OC)c1OC (stereo not given) | 1.32 | 1.24 | 0.105 | 0.866 | 1.14 | -0.0812 | 0.275 | 0.286 | 0.871 | -0.0332 (inactive) | 0.273 | 0.127 (inactive) | -0.591 (inactive) | 0.622 (inactive) | 0.472 (inactive) | 1.59 | 0.115 | -0.69 | 0.81 | 0.245
